# Screens (PubChem BioAssay)
# COUP-TFII inh: inhibitors of human COUP-TFII (NR2F2); AID 686940; inhibition, % at 8.6 µM; HEK293T NGFI-A luciferase reporter, luminescence; P24468; 370,000 compounds, 0.7% hits;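 active means inhibition above a per-plate cutoff, mean inhibition of test wells between control levels plus 3 SD, cut at about 38% in these data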;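 further: cells cotransfected with COUP-TFII expression vector driving the NGFI-A reporter; 0% = median of COUP-TF2 test wells and 100% = reporter-only cells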
# 697 NFkB inh: inhibitors of the PMA/ionomycin-induced NF-kB reporter in 697 B cells; 697 B-cell NF-kB luciferase reporter, 16 h; inhibition, % at 4 µM; 330,000 compounds, 0.33% hits; AID 435022; in the data active means inhibition above about 35%
# Gli-Sufu block: antagonists of Gli-Sufu signaling; Sufu-KO-LIGHT fibroblasts, Gli luciferase reporter luminescence; inhibition, % at 5 µM; 340,000 compounds, 0.74% hits; AID 588413;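 active means inhibition above about 55%, limit read from the data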;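 further: 0% = DMSO-treated cells and 100% = wells with medium but no cells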
# GalR3 antag: human GalR3 antagonism | HEK293 GalR3-CNG cAMP membrane potential fluorescence; galR3 body fused to GalR1 C-terminus | O60755 | inhibition, % at 3 µM | AID 651719 | 360,000 compounds, 0.44% hits;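 active means inhibition above the screen-wide average plus 3 SD, cut at about 13% in these data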;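 further: forskolin and galanin both at EC90 stimulate the cells; cAMP rise reported by CNG channel membrane potential dye signal; 0% = forskolin plus galanin with DMSO and 100% = forskolin alone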
# Target sequence (O60755 1-299 limits assumed): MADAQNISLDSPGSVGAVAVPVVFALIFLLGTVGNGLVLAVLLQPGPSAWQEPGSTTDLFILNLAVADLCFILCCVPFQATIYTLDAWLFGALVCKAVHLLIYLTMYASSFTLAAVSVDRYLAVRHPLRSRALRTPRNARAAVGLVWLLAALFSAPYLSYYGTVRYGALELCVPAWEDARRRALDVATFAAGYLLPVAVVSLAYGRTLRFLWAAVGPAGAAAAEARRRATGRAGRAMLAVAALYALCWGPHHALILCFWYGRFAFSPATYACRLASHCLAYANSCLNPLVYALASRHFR
# Jurkat NFkB inh: lowers PMA/ionomycin-induced NF-kB signal in Jurkat cells; 330,000 compounds, 0.53% hits; inhibition, % at 4 µM; PMA/ionomycin-induced NF-kB luciferase reporter, luminescence; in the data active means inhibition above about 50%
# Gli antag conf: Gli-SUFU antagonism confirmation, single concentration. shares compounds with Gli-Sufu block. Sufu-KO-LIGHT cells, Gli luciferase reporter, luminescence. inhibition, % at 5 µM. 2,500 compounds, 40% hits. AID 602428;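 active means mean inhibition at 5 µM reaching about 45%, limit read from the data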;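 further: plate controls were DMSO-treated cells for no effect and wells lacking cells for full effect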
# Gli cytotox: counter-screen for Gli-SUFU antagonists: cytotoxicity. Sufu-KO-LIGHT cells cytotoxicity, ATP luminescence. AID 651994. shares compounds with Gli-Sufu block. cytotoxicity, % at 5 µM. 2,500 compounds, 32% hits;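 active means mean cytotoxicity at 5 µM above about 25%, limit read from the data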;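 further: cells exposed to compound overnight for roughly 16 to 18 hours; plate controls were DMSO wells with cells for no effect and medium without cells for full effect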
# Wnt3a cs: Wnt3a reporter inhibition counter-screen. Wnt-LIGHT cells, Wnt3a-driven luciferase reporter, luminescence. 2,500 compounds, 20% hits. shares compounds with Gli-Sufu block. inhibition, % at 6.25 µM;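 active means mean inhibition above about 25%, limit read from the data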
# Starred values were filed as active, the others as inactive; nt = not tested or not shown. Shown are actives, neighbours in structure and some others; about 2% of the full set was active somewhere.
SMILES,COUP-TFII inh,697 NFkB inh,Gli-Sufu block,GalR3 antag,Jurkat NFkB inh,Gli antag conf,Gli cytotox,Wnt3a cs
CC(C)OCCCNC(=O)c1ccc(CS(=O)(=O)c2cccc(C(F)(F)F)c2)o1,-4.8,1.3,53.6,-13.2,15.3,19.2,19.0,-3.6
N=c1nc2n(cc1F)C1OC(CO)C(O)C1O2 (stereo not given),-19.9,nt,55.5*,-5.0,nt,46.9*,26.4*,36.0*
CCn1c(=NC(=O)CCS(=O)(=O)c2ccccc2)sc2cccc(OC)c21,14.3,-63.1,70.3*,-3.9,16.9,71.3*,27.9*,17.3
O=C(Nc1ccc(S(=O)(=O)N2CCCCC2)cc1)c1ccncc1,6.6,-24.9,19.9,-1.5,-2.9,nt,nt,nt
CCCCOc1ccccc1NC(=O)c1scc2c1OCCO2,19.8,nt,55.9*,-1.8,nt,14.9,15.3,-45.9
CCCC(C)C(=O)NC1CCCCN(Cc2ccccc2C)C1=O (stereo not given),3.8,nt,nt,nt,nt,nt,nt,nt
O=C(NC1CCCC1)C(c1ccccc1)N(Cc1cccnc1)C(=O)Cc1cccs1 (stereo not given),5.3,1.3,57.3*,2.0,-30.5,22.9,0.5,6.4
COc1ccc(C(CCN(Cc2ccc(OC)c(OC)c2)C(C)=O)c2ccccc2)cc1 (stereo not given),12.6,-18.1,56.8*,-4.0,8.1,22.9,22.7,12.1
Cc1nn(C(C)(C)C)c(OC(=O)c2cccs2)c1Sc1ccccc1,15.6,14.2,10.7,-7.5,15.1,nt,nt,nt
COc1ccc(C2CC(c3cccs3)=NN2C(=O)CSc2nc(=O)n3ccccc3n2)cc1 (stereo not given),0.5,-45.0,80.0*,-4.5,-8.9,28.5,25.9*,66.5*
Cc1ccc(-n2c(SCC(=O)Nc3ccc4cn[nH]c4c3)nnc2-c2ccccc2)cc1,6.9,nt,nt,nt,nt,nt,nt,nt
Cc1cc(C(=O)N/N=C/c2c(C)nn(-c3ccccc3)c2C)n[nH]1,-6.3,-0.9,-9.6,-4.2,7.1,nt,nt,nt
O=C(Cc1cccs1)Nc1nnc(COc2ccccc2)s1,3.6,-0.7,99.0*,0.8,1.9,19.3,11.9,6.7
COC(=O)C1CN(Cc2cn(Cc3ccccc3)nn2)CCS(=O)(=O)N1Cc1ccccc1 (stereo not given),-2.4,nt,nt,nt,nt,nt,nt,nt
COc1ccc(CN2CCCC(C(=O)Nc3cccc(-n4cccn4)c3)C2)cc1 (stereo not given),13.5,14.1,18.4,4.5,14.8,nt,nt,nt
O=C(Nc1cccnc1)c1ccc(-c2ccccc2)cc1,-47.0,10.5,-20.2,-1.3,-77.9,nt,nt,nt
CC1CCc2nc(NC(=O)c3ccc(S(=O)(=O)N4CCCc5ccccc54)cc3)sc2C1 (stereo not given),3.3,-23.9,2.0,-6.9,2.3,nt,nt,nt
COC(=O)c1ccc(=O)n(-c2ccc(OC)cc2)c1,-8.8,13.4,76.3*,-0.1,-8.6,20.4,1.8,-1.1
COc1ccc(C)cc1-n1nnnc1SCc1cc(=O)n2cc(C)ccc2n1,6.1,-32.2,57.9*,-4.7,40.7,57.0*,36.6*,6.2
CC(C)NC(=O)NC1CCN(CC(=O)Nc2ccc3c(c2)OCCO3)CC1,-14.9,nt,nt,nt,nt,nt,nt,nt
COC(=O)c1ccc(CN2CCCC(C(=O)Nc3cccc(-n4cccn4)c3)C2)cc1 (stereo not given),17.0,-20.2,53.2,-4.4,0.2,15.4,19.5,4.4
COc1cc(CCNC(=O)c2ccccc2NC(=O)C2=C(C)OCCS2)cc(OC)c1OC,17.9,-8.1,98.8*,-6.6,-12.2,18.5,-1.0,12.4
C[C@@H]1OC(C2CCCCC2)N(C)[C@H]2C[C@H]3c4[nH]c5c(-c6ccc7c(c6)OCO7)cccc5c4CCN3C[C@@H]12 (stereo not given in full),-10.0,nt,nt,nt,nt,nt,nt,nt
